Data on six molecules can be found in PubChem BioAssay (EPA / NIEHS).

Usually AC50 stands for the concentration giving half of the maximal activity seen.

Read-out in test [1]: Human Leukocyte Antigen - DR isotype (HLADR), HLA-DRA (gene 3122)
The test can be described thus: BSK_BE3C_HLADR: BioMAP Diversity Plus: BE3C Assay for Human Leukocyte Antigen - DR isotype (HLADR) Biomarker Activity (AID 2283032). To be noted: primary human bronchial epithelial cells; actives raise or lower the signal. In short, it runs like this: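 BioMAP BE3C format: human bronchial epithelium, 24 h compound treatment, ELISA detection of HLA-DR, with bidirectional analysis relative to DMSO.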

Read-out in test [2]: Vascular cell adhesion molecule 1 (VCAM1), VCAM1 (gene 7412)
The test can be described thus: BSK_4H_VCAM1: BioMAP Diversity Plus: 4H Assay for Vascular cell adhesion molecule 1 (VCAM1) Biomarker Activity (AID 2283033).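 On outcome: cell-surface VCAM-1 protein measured by ELISA.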 To be noted: primary human endothelial cells (HUVEC); actives raise or lower the signal. The gist of the method:
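In this human endothelial (HUVEC) system, biomarker ELISA was run 24 h after compound addition, and total protein in parallel wells was assessed by SRB at 560 nm; DMSO served as negative control.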

Read-out in test [3]: Interferon-gamma inducible Protein 10 (IP10), CXCL10 (gene 3627)
The test can be described thus: BSK_BE3C_IP10: BioMAP Diversity Plus: BE3C Assay for Interferon-gamma inducible Protein 10 (IP10) Biomarker Activity (AID 2283034). To be noted: primary human bronchial epithelial cells; actives raise or lower the signal. In short, it runs like this: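 BE3C cells (human bronchial epithelial, primary); 24 h exposure; ELISA for IP-10; DMSO-referenced bidirectional fit.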

Read-out in test [4]: Monokine induced gamma interferon (MIG), CXCL9 (gene 4283)
The test can be described thus: BSK_BE3C_MIG: BioMAP Diversity Plus: BE3C Assay for Monokine induced gamma interferon (MIG) Biomarker Activity (AID 2283035).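 On outcome: MIG protein measured by ELISA in BE3C cultures after 24 h of dosing.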 The conditions noted are these: primary human bronchial epithelial cells; actives raise or lower the signal. In short, it runs like this:
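ELISA quantified MIG after 24 h exposure of primary bronchial epithelial cultures, analysed in both directions relative to DMSO. Cytotoxicity tracked in parallel cultures by sulforhodamine B staining.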

Read-out in test [5]: Transforming growth factor beta 1 (TGFb1), TGFB1 (gene 7040)
The test is described as follows: BSK_BE3C_TGFb1: BioMAP Diversity Plus: BE3C Assay for Transforming growth factor beta 1 (TGFb1) Biomarker Activity (AID 2283036;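 on outcome: TGF-b1 protein level measured by ELISA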). To be noted: primary human bronchial epithelial cells; actives raise or lower the signal. In short, it runs like this: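 TGF-b1 measured via ELISA, 24 h after chemical dosing of human bronchial epithelial cells (BE3C). Overt cytotoxicity assessed in parallel by SRB (0.1%, TCA-fixed, 560 nm); analysis bidirectional relative to DMSO.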

Read-out in test [6]: Plasminogen activator inhibitor-1 (PAI1), SERPINE1 (gene 5054)
The test is described as follows: BSK_BE3C_PAI1: BioMAP Diversity Plus: BE3C Assay for Plasminogen activator inhibitor-1 (PAI1) Biomarker Activity (AID 2283037). To be noted: primary human bronchial epithelial cells; actives raise or lower the signal. In short, it runs like this:
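In this multiplexed primary-cell system, bronchial epithelial cells receive test chemical and are sampled at 24 h. PAI-1 is read by ELISA, with DMSO serving as negative control for bidirectional fitting.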

Read-out in test [7]: urokinase plasminogen activator (uPA), PLAU (gene 5328)
The test can be described thus: BSK_BE3C_uPA: BioMAP Diversity Plus: BE3C Assay for urokinase plasminogen activator (uPA) Biomarker Activity (AID 2283038).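 On outcome: uPA protein level quantified by ELISA in cell cultures; uPA read one day after compound addition.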 To be noted: primary human bronchial epithelial cells; actives raise or lower the signal. In short, it runs like this:
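Measured by ELISA: uPA from human primary bronchial epithelial cells 24 h after chemical treatment. Values derive from bidirectional curve fitting with DMSO serving as negative control. Total protein by SRB staining in parallel wells flagged overt cytotoxicity.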

Read-out in test [8]: Urokinase-type plasminogen activator receptor (uPAR), PLAUR (gene 5329)
The test is described as follows: BSK_BE3C_uPAR: BioMAP Diversity Plus: BE3C Assay for Urokinase-type plasminogen activator receptor (uPAR) Biomarker Activity (AID 2283039).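 On outcome: uPAR protein level measured by ELISA on the cells; cells exposed to compound for one day before measurement.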 To be noted: primary human bronchial epithelial cells; actives raise or lower the signal. In short, it runs like this: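 Chemically treated human bronchial epithelial cells (lung primary) are assayed for uPAR by ELISA after 24 h, with data fitted in both directions using DMSO as negative control.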

Read-out in test [9]: Interleukin-6 (IL6), IL6 (gene 3569)
The test can be described thus: BSK_CASM3C_IL6: BioMAP Diversity Plus: CASM3C Assay for Interleukin-6 (IL6) Biomarker Activity for (AID 2283040). The conditions noted are these: primary human coronary artery smooth muscle cells; actives raise or lower the signal.

Read-out in test [10]: Tissue plasminogen activator (tPA), PLAT (gene 5327)
The test can be described thus: BSK_BE3C_tPA: BioMAP Diversity Plus: BE3C Assay for Tissue plasminogen activator (tPA) Biomarker Activity (AID 2283041).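 On outcome: tPA level quantified by ELISA one day after compound addition.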 To be noted: primary human bronchial epithelial cells; actives raise or lower the signal. In short, it runs like this: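 Using human lung primary bronchial epithelial cells, tPA was measured by ELISA 24 h after dosing; data fitted relative to DMSO.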

Read-out in test [11]: Interleukin-8 (IL8), CXCL8 (gene 3576)
The test is described as follows: BSK_CASM3C_IL8: BioMAP Diversity Plus: CASM3C Assay for Interleukin-8 (IL8) Biomarker Activity (AID 2283042).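 Further: IL-8 protein level quantified by ELISA.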 To be noted: primary human coronary artery smooth muscle cells; actives raise or lower the signal.

Read-out in test [12]: Human Leukocyte Antigen - DR isotype (HLADR), HLA-DRA (gene 3122)
The test is described as follows: BSK_CASM3C_HLADR: BioMAP Diversity Plus: CASM3C Assay for Human Leukocyte Antigen - DR isotype (HLADR) Biomarker Activity (AID 2283043).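 Further: cell-surface HLA-DR protein level quantified by ELISA.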 The conditions noted are these: primary human coronary artery smooth muscle cells; actives raise or lower the signal.

Read-out in test [13]: Macrophage colony-stimulating factor (MCSF), CSF1 (gene 1435)
The test can be described thus: BSK_CASM3C_MCSF: BioMAP Diversity Plus: CASM3C Assay for Macrophage colony-stimulating factor (MCSF) Biomarker Activity (AID 2283044).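 Further: M-CSF protein amount quantified by ELISA after 24 h exposure.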 The conditions noted are these: primary human coronary artery smooth muscle cells; actives raise or lower the signal.

Read-out in test [14]: Low-density lipoprotein receptor (LDLR), LDLR (gene 3949)
The test can be described thus: BSK_CASM3C_LDLR: BioMAP Diversity Plus: CASM3C Assay for Low-density lipoprotein receptor (LDLR) Biomarker Activity (AID 2283045).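 Further: LDLR protein level on the cell surface quantified by ELISA.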 The conditions noted are these: primary human coronary artery smooth muscle cells; actives raise or lower the signal.

Read-out in test [15]: Monocyte Chemoattractant Protein-1 (MCP1), CCL2 (gene 6347)
The test is described as follows: BSK_CASM3C_MCP1: BioMAP Diversity Plus: CASM3C Assay for Monocyte Chemoattractant Protein-1 (MCP1) Biomarker Activity (AID 2283046).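 Further: MCP-1 level quantified by ELISA 24 h after dosing.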 To be noted: primary human coronary artery smooth muscle cells; actives raise or lower the signal.

The nature of test [16]: BSK_CASM3C_Proliferation: Cell Proliferation Assessment in the BioMAP Diversity Plus: CASM3C Assay (AID 2283047).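 Further: sulforhodamine B total protein stain as relative cell number at 560 nm; sub-confluent cells exposed 48 h before staining; fitted both ways against DMSO so gain or loss of cell number.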 To be noted: primary human coronary artery smooth muscle cells.
Read-out in test [17]: Monokine induced gamma interferon (MIG), CXCL9 (gene 4283)
The test can be described thus: BSK_CASM3C_MIG: BioMAP Diversity Plus: CASM3C Assay for Monokine induced gamma interferon (MIG) Biomarker Activity (AID 2283048).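 Further: MIG protein level measured by ELISA.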 To be noted: primary human coronary artery smooth muscle cells; actives raise or lower the signal.

Read-out in test [18]: serum amyloid A (SAA), SAA1 (gene 6288)
The test is described as follows: BSK_CASM3C_SAA: BioMAP Diversity Plus: CASM3C Assay for serum amyloid A (SAA) Biomarker Activity (AID 2283049).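 Further: SAA protein level quantified by ELISA.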 The conditions noted are these: primary human coronary artery smooth muscle cells; actives raise or lower the signal.

Test [19] is described as follows: BSK_CASM3C_SRB: Viability Assessment in the BioMAP Diversity Plus: CASM3C Assay (AID 2283050).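 Further: total protein by SRB staining as cytotoxicity measure in parallel cultures.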 To be noted: primary human coronary artery smooth muscle cells.
Read-out in test [20]: Thrombomodulin, THBD (gene 7056)
The test is described as follows: BSK_CASM3C_Thrombomodulin: BioMAP Diversity Plus: CASM3C Assay for Thrombomodulin Biomarker Activity (AID 2283051).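 Further: thrombomodulin protein level measured by ELISA 24 h after dosing.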 The conditions noted are these: primary human coronary artery smooth muscle cells; actives raise or lower the signal.

Each structure is given as a SMILES string. Activity calls are given as the source filed them. How the source made its calls: active means hit-call score of the fitted dose curve at least 0.9, where 1 is the maximum; inactive means score below 0.9.

For the molecule `Cc1cc(C)c(O)c(C)c1`, the result in test [1], in test [2], in test [3], in test [4], in test [5] and in [6] was inactive. Further, the outcome in [7], in [8], in [9], in test [10], in test [11] and in [12] was inactive. For the same molecule, the outcome in [13], in test [14], in [15], in [16], in test [17] and in test [18] was inactive. Besides, the outcome in test [19] and in [20] was inactive.
Regarding `CCc1nn(C2CCCCC2)c2cc(C3(C#N)CCC(C(=O)O)CC3)ccc12` (stereo not given), the AC50 is 31 µM (active) in [1]; 27 µM (active) in [2]; 15.2 µM (active) in test [3]; 28 µM (active) in test [4]; 4.33 µM (active) in [6]; 3.48 µM (active) in [7]. Also, the half-maximal activity concentration (AC50) in [8] was 5.01 µM (active); in test [9] it was 11.1 µM (active); in [12], 4.52 µM (active); in [13], 0.657 µM (active); in test [14], 1.47 µM (active); in test [15] it was 7.23 µM (active). The half-maximal activity concentration (AC50) was 4.09 µM (active) in test [16] and 13.1 µM (active) in [17]. The outcome in test [5], in [10], in test [11], in test [18], in test [19] and in test [20] was inactive.
Turning to `c1ccc2c(c1)ccc1ccccc12`, the result in [1], in [2], in test [3], in test [4], in [5] and in test [6] was inactive. Moreover, the result in test [7], in test [8], in test [9], in test [10], in test [11] and in test [12] was inactive. The outcome in test [13], in [14], in test [15], in test [16], in [17] and in test [18] was inactive. In addition, the result in [19] and in test [20] was inactive.
On to `CCCCCCCCCCCCCC[N+](C)(C)C`, for which the AC50 is 3.18 µM (active) in test [1]; 2.83 µM (active) in test [2]; 3.88 µM (active) in test [3]; 8.17 µM (active) in test [4]; 1.52 µM (active) in [5]; 2.63 µM (active) in test [6]. The AC50 in test [7] was 4.85 µM (active); in test [8], 4.06 µM (active); in test [9], 9.39 µM (active); in [10] it was 0.883 µM (active); in test [11] it was 10.8 µM (active); in test [12], 5.99 µM (active). For the same molecule, the concentration at half-maximal activity (AC50) is 4.57 µM (active) in test [13]; 8.07 µM (active) in [14]; 5.83 µM (active) in test [15]; 5.31 µM (active) in test [16]; 11.8 µM (active) in [17]; 2.89 µM (active) in [18]. Besides, the AC50 was 5.35 µM (active) in test [19] and 5.06 µM (active) in test [20].
For the molecule `CC(=O)NC1(c2cccc(F)c2)CCN(CC[C@@]2(c3ccc(Cl)c(Cl)c3)CN(c3ccccc3)C(=O)CO2)CC1`, the AC50 in test [1] is 24.5 µM (active); in [2], 27.8 µM (active); in [3] it was 26 µM (active); in test [4] it was 26.9 µM (active); in [6], 16.6 µM (active); in test [7], 16.6 µM (active). Besides, the AC50 is 16.6 µM (active) in test [8]; 8.45 µM (active) in test [9]; 16.6 µM (active) in [10]; 28.2 µM (active) in test [12]; 4.58 µM (active) in test [14]; 27.3 µM (active) in test [16]. In addition, the AC50 was 23.8 µM (active) in test [19] and 26.1 µM (active) in [20]. In addition, the result in test [5], in test [11], in test [13], in [15], in test [17] and in test [18] was inactive.
Turning to `CCCCCCCC(=O)O`, the result in test [1], in [2], in [3], in test [4], in [5] and in [6] was inactive. For the same molecule, the result in test [7], in test [8], in test [9], in [10], in test [11] and in [12] was inactive. The result in [13], in test [14], in [15], in test [16], in [17] and in [18] was inactive. In addition, the outcome in test [19] and in test [20] was inactive.
